The values below come from PubChem BioAssay (EPA / NIEHS).

Calls of active or inactive are those of the source. Rule for the calls: active = hit-call score of the fitted dose curve at least 0.9, where 1 is the maximum; inactive = score below 0.9.

Estrogen receptor (Homo sapiens), sequence (P03372 whole entry, looked up): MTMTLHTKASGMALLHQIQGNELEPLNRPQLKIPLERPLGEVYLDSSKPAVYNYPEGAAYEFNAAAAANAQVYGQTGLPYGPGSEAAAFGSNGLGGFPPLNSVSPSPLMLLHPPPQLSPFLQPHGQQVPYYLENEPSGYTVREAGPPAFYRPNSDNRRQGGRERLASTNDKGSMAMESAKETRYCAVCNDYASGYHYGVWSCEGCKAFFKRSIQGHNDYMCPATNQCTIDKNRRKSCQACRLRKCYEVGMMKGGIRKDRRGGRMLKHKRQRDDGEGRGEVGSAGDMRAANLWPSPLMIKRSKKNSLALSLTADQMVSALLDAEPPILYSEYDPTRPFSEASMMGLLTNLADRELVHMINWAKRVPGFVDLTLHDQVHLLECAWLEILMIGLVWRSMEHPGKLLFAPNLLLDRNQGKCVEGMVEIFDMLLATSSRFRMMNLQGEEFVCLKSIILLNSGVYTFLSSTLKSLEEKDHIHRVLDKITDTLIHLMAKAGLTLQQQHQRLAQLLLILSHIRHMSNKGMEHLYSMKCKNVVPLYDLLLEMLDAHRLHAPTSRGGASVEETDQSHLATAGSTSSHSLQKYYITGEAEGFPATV

This assay addresses Estrogen receptor (Homo sapiens) (UniProt P03372). The assay is described as follows: OT_ERa_GFPERaERE_0480: Odyssey Thera (OT) 8-hour HeLa Transcription Induction Assay for Estrogen Receptor (AID 2283381). How it is done:
OT_ERa_GFPERaERE_0480 is a cell-based, single-readout assay that uses HeLa, a human cervix cell line, with measurements taken at 8 hours after chemical dosing in a 384-well plate.OT_ERa_GFPERaERE_0480 is one of one assay component(s) measured or calculated from the OT_ERa_GFPERaERE_0480 assay. It is designed to make measurements of fluorescent protein induction, a form of inducible reporter, as detected with optical microscopy: fluorescence microscopy signals by Microscopy technology.Data from the assay component OT_ERa_GFPERaERE_0480 was analyzed into 1 assay endpoint. This assay endpoint, OT_ERa_EREGFP_0480, was analyzed in the positive analysis fitting direction relative to DMSO as the negative control and baseline of activity. Using a type of inducible reporter, measures of receptor for gain-of-signal activity can be used to understand the reporter gene at the pathway-level as they relate to the gene ESR1. Furthermore, this assay endpoint can be referred to as a primary readout, because the performed assay has only produced 1 assay endpoint. To generalize the intended target to other relatable targets, this assay endpoint is annotated to the nuclear receptor intended target family, where the subfamily is steroidal.
All assay endpoints are quantified using high content image analysis algorithms.
As to `COC(=O)c1c(Cl)c(Cl)c(C(=O)OC)c(Cl)c1Cl`, the compound was called inactive.

In the case of `O=c1n(CC2CO2)c(=O)n(CC2CO2)c(=O)n1CC1CO1` (stereo not given), the compound was called inactive.

As to `C=CC(=C)CCC=C(C)C`, the call was inactive.

Take `CC[C@H]1CC[C@H](NCc2cc3c(cc2OC)[C@H]2C[C@H]2C(=O)N3C)[C@H](c2ccccc2)N1`: the compound was called inactive.

Turning to `CCCCCCCCO`, the outcome was inactive.

As to `COc1cccc(-c2ccc(/C=C\CN3CCCCCC3)cc2Cl)c1`, the compound was called inactive.

Take `CC(C)=CCCC(C)CCO` (stereo not given): the compound was classed as inactive.

On to `Nc1ccc(Nc2ccccc2)cc1`, for which the outcome was inactive.

Regarding `CCCC(=O)OCC`, the outcome was inactive.

Consider `Cc1ccc(S(=O)(=O)O)cc1C`, for which the call was inactive.

Consider `CCCCC(CC)COC(=O)CCCCCCCCC(=O)OCC(CC)CCCC` (stereo not given), for which the compound was classed as inactive.

Regarding `COc1ccc(-n2nc(C(F)F)cc2-c2ccc(S(C)=O)cc2)cc1` (stereo not given), the compound was called inactive.

Regarding `O=P(OC(CCl)CCl)(OC(CCl)CCl)OC(CCl)CCl`, the compound was called inactive.

`C=CCCCCCCCCC(=O)O`: the compound was classed as inactive.

For `Cn1cnc([N+](=O)[O-])c1Sc1ncnc2nc[nH]c12`, the outcome was inactive.

As for `CC[C@H](C)C(=O)O[C@H]1C[C@@H](C)C=C2C=C[C@H](C)[C@H](CC[C@@H]3C[C@@H](O)CC(=O)O3)[C@H]21`, the result was inactive.

With `O=C(O)c1cccc(Oc2ccccc2)c1`, the call was inactive.

Regarding `CC/C(=C\C(=N/O)C(N)=O)C(C)[N+](=O)[O-]` (stereo not given), the outcome was inactive.

For the compound `CC(C)CCO`, the call was inactive.

Turning to `COC(=O)CC(=O)OC`, the compound was classed as inactive.

Turning to `COC(=O)c1ccccc1O`, the compound was called inactive.

For `CCn1nc(Cc2ccccc2)cc1C1CCN(C[C@H]2C[C@H](N(C)[C@@H](C(=O)O)C(C)C)C[C@@H]2c2cccc(F)c2)CC1`, the result was inactive.

One may read the AC50 as the concentration at which the activity in the assay is half-maximal. Regarding `CCOC(=O)COc1ccc2c(c1)CC(NCC(O)c1cccc(Cl)c1)CC2` (stereo not given), the AC50 is 69.3 µM (active).

Take `O=C(NS(=O)(=O)/C=C/c1ccccc1)c1ccc(F)cc1Cl`: the compound was called inactive.

`Cn1c(=O)cc(Oc2ccc(F)cc2F)c2cnc(NCC(C)(C)O)nc21`: the outcome was inactive.

Consider `COc1ccc2sc(C(=O)Nc3nnn[nH]3)c(OC(C)C)c2c1`, for which the compound was classed as inactive.

`CC(C)=CCCC(C)=CC=O`: the compound was called inactive.

`CCC(C)(C)C(=O)O[C@H]1C[C@@H](C)C=C2C=C[C@H](C)[C@H](CC[C@@H]3C[C@@H](O)CC(=O)O3)[C@H]21`: the compound was classed as inactive.

`Cc1ccc(N)cc1O`: the compound was classed as inactive.

Turning to `O=c1[nH]c2ccc(S(=O)CCN3CCC(Cc4ccc(F)cc4)CC3)cc2o1` (stereo not given), the result was inactive.
